# Experiments:
# Experiment in all cases: DAPPL (digital affinity profiling via proximity ligation, sequencing); 10 mM Tris-HCl pH 7.5, 50 mM NaCl, 1 mM DTT, 4% glycerol, room temperature, 30 min; GST-TFs on glutathione beads, 16-mer random dsDNA library, 0.1% formaldehyde crosslink after washing; high values mean tight binding
# Details in all cases: protein: recombinant; tags: N-terminal GST; dsDNA, one strand shown
# [1] = target: T1, FLI1 (Homo sapiens, UniProt Q01543 1-452)
# T1 sequence: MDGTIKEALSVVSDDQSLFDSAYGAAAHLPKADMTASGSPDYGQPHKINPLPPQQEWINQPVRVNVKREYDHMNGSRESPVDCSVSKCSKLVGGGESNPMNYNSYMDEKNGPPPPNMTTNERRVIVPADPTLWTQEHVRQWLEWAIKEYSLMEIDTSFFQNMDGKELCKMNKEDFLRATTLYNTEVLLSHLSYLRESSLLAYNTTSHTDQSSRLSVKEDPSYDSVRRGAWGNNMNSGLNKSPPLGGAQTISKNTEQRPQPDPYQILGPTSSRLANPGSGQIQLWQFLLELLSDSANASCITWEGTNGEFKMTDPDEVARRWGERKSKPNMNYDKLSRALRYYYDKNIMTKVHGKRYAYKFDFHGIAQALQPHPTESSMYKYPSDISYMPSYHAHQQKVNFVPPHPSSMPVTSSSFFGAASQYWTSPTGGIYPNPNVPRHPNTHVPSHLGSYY
# Outline: (§1)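 In yeast, human transcription factors were expressed with a GST fusion, then pulled down on glutathione beads and given DNA barcodes. Pooled with a tag-only sample, they were exposed to 200 nmole of a 16-mer random double-stranded DNA library (Tris/NaCl/DTT/glycerol buffer, room temperature, 30 min), washed, crosslinked with 0.1% formaldehyde, proximity-ligated using BsaI/T4 ligase for 1 h at 37 °C, PCR-amplified and read on an Illumina NextSeq500. Each hexamer's frequency of reads for a factor, divided by the matching frequency for the tag-only sample, gives the binding signal.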
# [2] = target: T2, ELK1 (Homo sapiens, UniProt P19419 1-428)
# T2 sequence: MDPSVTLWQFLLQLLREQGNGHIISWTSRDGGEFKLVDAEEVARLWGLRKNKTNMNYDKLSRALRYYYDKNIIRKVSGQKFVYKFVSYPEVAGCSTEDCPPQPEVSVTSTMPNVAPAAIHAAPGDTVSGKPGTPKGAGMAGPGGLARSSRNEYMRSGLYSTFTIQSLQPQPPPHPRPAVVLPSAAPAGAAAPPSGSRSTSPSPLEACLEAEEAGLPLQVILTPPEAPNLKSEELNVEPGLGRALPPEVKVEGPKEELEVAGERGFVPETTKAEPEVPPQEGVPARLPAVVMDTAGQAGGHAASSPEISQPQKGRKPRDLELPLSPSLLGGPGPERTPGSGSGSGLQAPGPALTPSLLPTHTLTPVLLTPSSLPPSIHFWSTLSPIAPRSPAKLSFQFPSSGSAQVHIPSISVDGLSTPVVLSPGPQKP
# Outline: as §1
# [3] = target: T3, GABPA (Homo sapiens, UniProt Q06546 1-454)
# T3 sequence: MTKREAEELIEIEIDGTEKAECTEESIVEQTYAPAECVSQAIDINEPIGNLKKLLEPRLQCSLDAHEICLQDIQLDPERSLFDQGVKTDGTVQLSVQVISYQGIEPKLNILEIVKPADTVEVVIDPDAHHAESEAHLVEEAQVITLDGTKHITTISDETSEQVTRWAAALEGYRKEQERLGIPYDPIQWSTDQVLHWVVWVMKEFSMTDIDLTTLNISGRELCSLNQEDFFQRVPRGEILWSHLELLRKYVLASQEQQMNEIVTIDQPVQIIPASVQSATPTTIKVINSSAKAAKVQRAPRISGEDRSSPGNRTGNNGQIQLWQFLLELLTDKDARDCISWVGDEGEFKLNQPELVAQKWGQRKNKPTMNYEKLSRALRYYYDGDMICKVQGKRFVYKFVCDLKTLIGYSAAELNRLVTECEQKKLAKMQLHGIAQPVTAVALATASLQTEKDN
# Outline: as §1
# [4] = target: T4, ERG (Homo sapiens, UniProt P11308 1-479)
# T4 sequence: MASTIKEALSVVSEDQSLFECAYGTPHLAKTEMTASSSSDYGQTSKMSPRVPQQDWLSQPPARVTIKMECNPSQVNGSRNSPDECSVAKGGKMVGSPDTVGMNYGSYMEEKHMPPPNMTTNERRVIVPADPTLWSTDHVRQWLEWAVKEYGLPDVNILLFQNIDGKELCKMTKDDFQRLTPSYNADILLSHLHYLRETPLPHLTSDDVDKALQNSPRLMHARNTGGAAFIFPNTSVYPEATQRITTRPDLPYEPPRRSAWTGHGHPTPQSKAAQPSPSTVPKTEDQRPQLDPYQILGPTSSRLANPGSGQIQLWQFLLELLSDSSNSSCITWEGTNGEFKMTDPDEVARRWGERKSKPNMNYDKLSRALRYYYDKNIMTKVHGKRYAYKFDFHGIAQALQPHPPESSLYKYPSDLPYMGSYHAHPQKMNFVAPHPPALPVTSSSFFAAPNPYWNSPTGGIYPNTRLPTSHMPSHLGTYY
# Outline: as §1
# [5] = target: ELF1 (Homo sapiens, UniProt P32519 1-619)
# Outline: as §1
# [6] = target: T5, EHF (Homo sapiens, UniProt Q9NZC4 1-300)
# T5 sequence: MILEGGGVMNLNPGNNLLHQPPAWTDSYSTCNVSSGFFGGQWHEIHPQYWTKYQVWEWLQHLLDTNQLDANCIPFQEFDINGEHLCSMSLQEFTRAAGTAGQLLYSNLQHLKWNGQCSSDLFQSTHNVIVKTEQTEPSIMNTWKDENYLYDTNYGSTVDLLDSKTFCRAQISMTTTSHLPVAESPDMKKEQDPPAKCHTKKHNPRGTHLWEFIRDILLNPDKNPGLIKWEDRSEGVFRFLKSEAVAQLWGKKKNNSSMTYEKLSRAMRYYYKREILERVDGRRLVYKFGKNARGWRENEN
# Outline: as §1
# [7] = target: SPI1 (Homo sapiens, UniProt P17947 1-270)
# Outline: as §1
# [8] = target: SPIB (Homo sapiens, UniProt Q01892 1-262)
# Outline: as §1
# [9] = target: T6, ELK3 (Homo sapiens, UniProt P41970 1-407)
# T6 sequence: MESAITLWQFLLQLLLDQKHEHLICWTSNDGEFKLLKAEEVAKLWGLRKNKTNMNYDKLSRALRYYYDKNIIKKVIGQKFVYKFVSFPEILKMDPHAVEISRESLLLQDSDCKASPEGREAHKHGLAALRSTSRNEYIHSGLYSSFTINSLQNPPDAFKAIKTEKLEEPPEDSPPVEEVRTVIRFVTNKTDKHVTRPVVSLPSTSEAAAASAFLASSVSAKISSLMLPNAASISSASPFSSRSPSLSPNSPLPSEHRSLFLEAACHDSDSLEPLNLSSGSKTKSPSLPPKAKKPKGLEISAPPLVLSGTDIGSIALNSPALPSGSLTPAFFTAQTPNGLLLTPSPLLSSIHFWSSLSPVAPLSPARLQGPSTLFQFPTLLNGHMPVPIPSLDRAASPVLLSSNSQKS
# Outline: as §1
# ELF1, sequence (P32519 whole entry): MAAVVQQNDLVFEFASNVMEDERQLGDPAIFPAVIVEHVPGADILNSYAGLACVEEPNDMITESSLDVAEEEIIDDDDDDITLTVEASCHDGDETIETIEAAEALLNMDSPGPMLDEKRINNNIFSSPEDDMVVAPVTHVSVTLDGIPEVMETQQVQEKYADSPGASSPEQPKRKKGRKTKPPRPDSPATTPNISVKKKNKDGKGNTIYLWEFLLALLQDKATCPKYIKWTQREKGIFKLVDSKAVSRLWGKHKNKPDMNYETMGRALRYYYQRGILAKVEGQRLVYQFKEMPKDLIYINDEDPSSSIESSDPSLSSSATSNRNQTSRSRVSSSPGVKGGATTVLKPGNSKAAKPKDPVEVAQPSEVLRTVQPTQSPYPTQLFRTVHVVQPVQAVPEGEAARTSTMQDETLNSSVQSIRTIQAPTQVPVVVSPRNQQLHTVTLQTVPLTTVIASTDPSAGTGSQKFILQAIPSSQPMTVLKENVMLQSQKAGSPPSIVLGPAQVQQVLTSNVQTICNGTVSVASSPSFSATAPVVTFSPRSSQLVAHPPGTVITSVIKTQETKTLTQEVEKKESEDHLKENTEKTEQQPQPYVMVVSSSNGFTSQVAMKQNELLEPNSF
# SPIB, sequence (Q01892 whole entry): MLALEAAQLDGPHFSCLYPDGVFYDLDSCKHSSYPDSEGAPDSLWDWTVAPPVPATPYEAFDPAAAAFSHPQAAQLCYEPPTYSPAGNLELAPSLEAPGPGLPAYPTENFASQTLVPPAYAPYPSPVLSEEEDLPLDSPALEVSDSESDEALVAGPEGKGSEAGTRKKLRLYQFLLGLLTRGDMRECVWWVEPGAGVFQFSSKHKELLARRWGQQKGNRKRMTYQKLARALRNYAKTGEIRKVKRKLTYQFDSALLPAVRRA
sequence,measurement,setting,value
CCGTCC,binding signal,[1],"1.37 fold enrichment (6-mer frequency, TF over GST control)"
same,binding signal,[2],"1.37 fold enrichment (6-mer frequency, TF over GST control)"
same,binding signal,[3],"1.29 fold enrichment (6-mer frequency, TF over GST control)"
same,binding signal,[4],"1.42 fold enrichment (6-mer frequency, TF over GST control)"
same,binding signal,[5],"1.37 fold enrichment (6-mer frequency, TF over GST control)"
same,binding signal,[6],"1.42 fold enrichment (6-mer frequency, TF over GST control)"
same,binding signal,[7],"1.21 fold enrichment (6-mer frequency, TF over GST control)"
same,binding signal,[8],"1.25 fold enrichment (6-mer frequency, TF over GST control)"
same,binding signal,[9],"1.39 fold enrichment (6-mer frequency, TF over GST control)"

# Source: article PMC7862700, “An all-to-all approach to the identification of sequence-specific readers for epigenetic DNA modifications on cytosine”
